Bioassay records from PubChem.
TPT1 inh – C. albicans TPT1 enzyme inhibition | recombinant caTPT1, FP RNA substrate dephosphorylation | 0.81% of 300,000 active | inhibition, % at 5 µM;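 active means inhibition above the mean of all tested compounds plus 3 SD, set per screening campaign, cut at about 24% in these data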
CRFBP-R2 agonist – CRF-BP/CRF-R2 complex agonism. HEK293 CRF-R2/CRF-BP, calcium dye fluorescence (FLIPR); percent of saturating CRF peptide response. 0.46% of 350,000 active. activation, % at 13.2 µM;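 active means activation of at least 50%, plus an integration ratio under a set limit after plate pattern correction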
IDE inh – inhibits human insulin-degrading enzyme in HEK cells. P14735. FAbetaB cleavage, fluorescence polarization. inhibition, % at 5.59 µM. 0.41% of 320,000 active. AID 434962;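 active means percent inhibition above the average of all tested compounds plus 3 SD, set per screening campaign, cut at about 16% in these data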;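 further: IDE supplied by intact live HEK cells; FP after avidin binding of uncleaved biotin substrate so inhibition keeps polarization high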
Target sequence (P14735 whole entry, looked up): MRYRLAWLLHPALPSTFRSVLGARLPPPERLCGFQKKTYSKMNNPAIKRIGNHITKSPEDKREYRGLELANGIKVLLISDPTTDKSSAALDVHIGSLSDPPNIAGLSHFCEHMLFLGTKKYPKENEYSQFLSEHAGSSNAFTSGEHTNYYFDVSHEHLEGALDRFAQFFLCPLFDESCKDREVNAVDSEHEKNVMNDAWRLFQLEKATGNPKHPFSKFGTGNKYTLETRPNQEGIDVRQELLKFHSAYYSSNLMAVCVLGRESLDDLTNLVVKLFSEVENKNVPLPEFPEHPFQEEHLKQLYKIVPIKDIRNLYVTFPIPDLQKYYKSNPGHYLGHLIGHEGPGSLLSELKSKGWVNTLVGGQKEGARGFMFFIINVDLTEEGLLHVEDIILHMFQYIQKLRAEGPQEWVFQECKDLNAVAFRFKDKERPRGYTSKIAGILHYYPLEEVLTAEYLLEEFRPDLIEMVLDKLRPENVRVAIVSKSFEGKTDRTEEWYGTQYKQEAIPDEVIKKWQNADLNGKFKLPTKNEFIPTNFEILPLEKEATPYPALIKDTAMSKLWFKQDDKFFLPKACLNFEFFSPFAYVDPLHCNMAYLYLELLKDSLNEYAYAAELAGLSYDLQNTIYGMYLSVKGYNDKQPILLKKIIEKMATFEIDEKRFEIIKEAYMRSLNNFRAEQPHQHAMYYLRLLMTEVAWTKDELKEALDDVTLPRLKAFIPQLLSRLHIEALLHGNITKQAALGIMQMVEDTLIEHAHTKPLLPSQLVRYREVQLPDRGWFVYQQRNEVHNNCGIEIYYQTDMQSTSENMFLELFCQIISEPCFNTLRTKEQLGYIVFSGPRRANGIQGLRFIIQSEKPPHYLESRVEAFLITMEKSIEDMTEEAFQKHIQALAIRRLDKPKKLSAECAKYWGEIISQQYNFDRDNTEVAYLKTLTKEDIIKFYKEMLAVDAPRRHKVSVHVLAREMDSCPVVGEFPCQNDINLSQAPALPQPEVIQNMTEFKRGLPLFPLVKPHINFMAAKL
Myeloid diff 2 – myeloid differentiation induction; ER-HoxA9 myeloid progenitors, lysozyme-GFP differentiation, flow cytometry; calls only at 10 µM; 1% of 360,000 active;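 active means normalized GFP-positive differentiation at or above the plate's own cutoff, the solvent-only control mean plus 3 SD; inconclusive means no clear call, values can overlap the other calls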;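 further: cells exposed to compound for four days before flow analysis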
CRFBP-R2 block – CRF-BP/CRF-R2 complex antagonism | HEK293 CRF-R2/CRF-BP, CRF-induced calcium fluorescence | inhibition, % at 11.8 µM | 0.59% of 350,000 active | AID 588475;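 active means inhibition of the ligand-induced calcium signal above about 50% at the single tested concentration, limit read from the data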
IDE act – activators of human insulin-degrading enzyme in cells | P14735 | HEK cells, FAbeta-B cleavage, fluorescence polarization; 0% vehicle, 100% cell-free pure enzyme wells | activation, % at 5.96 µM | 0.073% of 340,000 active | AID 493087;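 active means activation above the mean of all tested compounds plus 3 SD, set per screening campaign, cut at about 17% in these data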
Myeloid diff – compounds promoting myeloid differentiation; shares compounds with Myeloid diff 2; 2% of 2,300 active; ER-HoxA9 myeloid progenitors, GFP/Mac1 double-positive flow; AID 651706; calls only;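 active means share of green or green-and-red cells above 9 and 9% in run 1 or 4 and 3% in run 2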
GFP autofluor – flagged as fluorescent in myeloid differentiation counter-screen | shares compounds with Myeloid diff 2 | fluorescence response, % (concentration not given with the values) | 7.4% of 2,300 active | AID 651707 | ER-HoxA9 myeloid progenitors, no estrogen, GFP autofluorescence flow cytometry; vehicle wells 0%, positive control 100%;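 active means over 5% cells positive for green fluorescent reporter, or over 2% positive for both it and APC stain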
Of the large screens only hits and unclear results are named; the others gave an inactive call (follow-up assays come after a bar, where shown). Shown are actives, neighbours in structure and some others; about 2.6% of the full set was active somewhere.

CC(C)CC(c1nnnn1C1CCCC1)N1CCN(C(=O)c2ccco2)CC1 (stereo not given)	Myeloid diff 2 active | Myeloid diff inactive | GFP autofluor inactive
CCc1nn(CC(=O)NCCCN(Cc2ccccc2)C(C)C)c(=O)c2cc3sccc3n12	Myeloid diff 2 active | Myeloid diff inactive | GFP autofluor inactive
COc1cc(-c2cnc3c(NC=O)cc(-c4ccc(S(C)(=O)=O)cc4)cn23)cc(OC)c1OC	Myeloid diff 2 active (no result: TPT1 inh, CRFBP-R2 agonist, IDE inh, CRFBP-R2 block, IDE act) | Myeloid diff inactive | GFP autofluor inactive
COc1cccc(NC(=O)CCN2C(=O)c3ccccc3S2(=O)=O)c1	none
CCC(C(=O)Nc1ccc2c(c1)OCCO2)n1c(=O)[nH]c2ccccc2c1=O (stereo not given)	Myeloid diff 2 inconclusive
O=C(COC(=O)Cn1cc(C(F)(F)F)ccc1=O)NCc1ccccc1	none (no result: TPT1 inh, IDE inh)
O=Nc1c(O)n(Cc2ccc(Cl)cc2)c2ccccc12	none
Cc1cc(Cl)ccc1NC(=S)N1CCN(Cc2ccc3c(c2)OCO3)CC1	Myeloid diff 2 active | Myeloid diff inactive | GFP autofluor inactive
CCCC(=O)NC(=S)Nc1ccc(N2CCOCC2)c(Cl)c1	none | Myeloid diff inactive | GFP autofluor inactive
O=C(CSc1nnc(CNC(=O)c2ccco2)o1)Nc1cccc(F)c1	none
COc1ccc(-c2c(C#N)c(SCC(=O)c3cc4ccccc4oc3=O)nc(C)c2C(=O)Nc2ccccc2)cc1	Myeloid diff 2 inconclusive
Cc1cc(F)ccc1-c1cc(C(=O)NCc2cc(C(F)(F)F)cc(C(F)(F)F)c2)[nH]n1	none (no result: TPT1 inh, CRFBP-R2 agonist, IDE inh, CRFBP-R2 block, IDE act)
Cc1nc2ccc(NC(=O)c3cccs3)cc2c(=O)n1Cc1ccc(Cl)cc1	Myeloid diff 2 active | Myeloid diff inactive | GFP autofluor inactive
CC(C)NC(=O)C1(S(=O)(=O)c2ccccc2)CC=CC1	none
NC(=O)c1cccc(S(=O)(=O)N2CC(c3ccccc3)CC2=O)c1 (stereo not given)	none
N#CC1=C(N)Oc2cc(N)ccc2C1c1ccc(F)cc1 (stereo not given)	none
Cn1cc(CC(=O)N2CCN(c3ccc(Cl)cc3)CC2)c2ccccc21	none | Myeloid diff inactive | GFP autofluor inactive
Cc1ccc(NC(=O)OCc2ccccc2S(C)=O)cc1 (stereo not given)	none
COc1ccc(CCNC(=O)c2nn(C)cc2Cl)cc1	Myeloid diff 2 active | Myeloid diff inactive | GFP autofluor inactive
Cc1onc(-c2c(Cl)cccc2Cl)c1NC(=O)NNc1ccccc1	Myeloid diff 2 active | Myeloid diff inactive | GFP autofluor inactive
O=C(C(=O)N1CCN(c2ccccc2)CC1)c1ccccc1	none (no result: TPT1 inh, CRFBP-R2 agonist, IDE inh, CRFBP-R2 block, IDE act)
NS(=O)(=O)c1ccc(NC(=O)CCc2ccccc2)cc1	none | Myeloid diff inactive | GFP autofluor inactive
CN(Cc1ccccc1F)c1cc2c(c3c1ccn3C)C1CCC2C1 (stereo not given)	none (no result: TPT1 inh, CRFBP-R2 agonist, IDE inh, CRFBP-R2 block, IDE act)
O=C1C2CCCCN2C(=O)N1CCCCN1CCN(c2cccc(Br)c2)CC1 (stereo not given)	none
Cc1nc(NC(=O)Nc2ccc(Cl)cc2)sc1C	none
Cc1nc(SCc2cccnc2)[nH]c(=O)c1C	none
Cc1c(N=C/C=C2\N(C)c3ccccc3C2(C)C)c(=O)n(-c2ccccc2)n1C	none
Cc1ccc2c(c1)N(Cc1cccc(C#N)c1)C=NS2(=O)=O	none
CC(=O)c1ccc(-c2cnc3c(NC=O)cc(-c4ccccc4Oc4ccccc4)cn23)cc1	none (no result: TPT1 inh, CRFBP-R2 agonist, IDE inh, CRFBP-R2 block, IDE act) | Myeloid diff inactive | GFP autofluor inactive
COC(=O)c1ccc(OCCN2CCCCCC2)cc1	none
Cn1cc(Cc2ccc(C(=O)NCc3ccccc3)cn2)c2ccccc21	none (no result: TPT1 inh, CRFBP-R2 agonist, IDE inh, CRFBP-R2 block, IDE act)
Cc1nc(N2CCN(C(=O)c3ccco3)CC2)[nH]c(=O)c1C	none
O=C(c1ccc([N+](=O)[O-])s1)N1CCN(c2ccc(C(F)(F)F)cn2)CC1	none
CC(NCC(=O)Nc1ccccc1C(=O)NC1CC1)c1ccc(F)cc1F (stereo not given)	none (no result: TPT1 inh)
COc1cc(-n2c(N)c(C(=O)NCc3ccco3)c3nc4ccccc4nc32)cc(OC)c1OC	none
Cc1ccnc(S(=O)(=O)Cc2ccc([N+](=O)[O-])cc2)n1	none | Myeloid diff inactive | GFP autofluor inactive
Cc1ccnc(NC(=O)c2ccc([N+](=O)[O-])o2)c1	Myeloid diff 2 active | Myeloid diff inactive | GFP autofluor inactive
Cc1ccc(S(=O)(=O)N2CCOCC2)cc1C(=O)OCC(=O)NC1CC1	none (no result: TPT1 inh)
CCOC(=O)c1cnc2ccc(C(=O)OC)cc2c1Nc1ccc2c(c1)OCCO2	none (no result: Myeloid diff 2) | Myeloid diff inactive | GFP autofluor inactive
C=CCNC(=S)NNC(=O)c1ccccc1OCC	none
N#Cc1c(N2CCN(C(=O)c3ccco3)CC2)nc(-c2ccccc2)c2c1CCCC2	none | Myeloid diff inactive | GFP autofluor inactive
O=C(O)CCCC(=O)Nc1nncs1	none
Cc1ccccc1N1C(=O)CSC1=C(C#N)C#N	none
CCC(Oc1nc2ccccc2nc1-c1ccccc1NC(C)=O)C(=O)c1ccccc1 (stereo not given)	Myeloid diff 2 active | Myeloid diff inactive | GFP autofluor inactive
COc1cccc(NCc2cc(=O)oc3cc(C)c(C(C)C)cc23)c1	none
COc1ccc(Cn2c(=O)c3[nH]cnc3n(-c3ccccc3C)c2=O)cc1	none | Myeloid diff inactive | GFP autofluor inactive
COc1cc(/C=N/NC(=O)c2cc(C)oc2C)cc(OC)c1OC	none
CC1CN(CCc2ccccc2)c2nc3c(c(=O)n(C)c(=O)n3C)n2C1 (stereo not given)	none
CCOc1ccc(NC(=O)COC(=O)Cn2nc(C)c([N+](=O)[O-])c2C)cc1OCC	Myeloid diff 2 active (no result: TPT1 inh) | Myeloid diff inactive | GFP autofluor inactive
O=C(CCn1c2c(c3ccccc31)CCCC2)NNC(=O)c1ccccc1[N+](=O)[O-]	none
COC(=O)c1ccc(C2c3[nH]c4ccccc4c3C[C@H]3C(=O)N(C)CC(=O)N23)cc1 (stereo not given in full)	none
CC(C)(C)NC(=O)C(c1ccnc2ccccc12)n1c(=O)c(-c2ccco2)nc2ccccc21 (stereo not given)	none (no result: TPT1 inh, CRFBP-R2 agonist, IDE inh, CRFBP-R2 block, IDE act)
